Test results from PubChem BioAssay (NCI).
Values joined by “and” are separate entries in the source; they are usually repeats but may differ in a detail not shown here. Equal entries are not always repeated. The panel holds about 83,000 compounds, 20% with a hit somewhere; the sample as a whole holds those more often.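 The endpoint reported here, percent growth, reads 100 for growth as untreated, 0 for no net growth and -100 for all cells dead.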 Active and inactive are the calls of the source. Rule for the calls: active = growth percent below 10; inactive = the rest.

The compounds below were run on A549/ATCC NSCLC (assay: NCI-60 one-dose screen, 48 h (100 = growth as untreated, 0 = no growth, -100 = all killed)). Conditions: 10 µM unless noted.

Row | Structure (SMILES) | growth
1 | COc1cc2oc3cc(=O)cc4oc(-c5ccccc5)cc(c2c2c1CCC(c1ccccc1)O2)c43 (centres undefined) | 96.2% (inactive)
2 | CCOC(=O)c1ccc(N2C(=O)C(Cl)(c3ccccc3)C2c2ccco2)cc1 (centres undefined) | 86.2% (inactive)
3 | Cc1cc(NC(=O)NC(=O)c2ccccc2N(C)C)ccc1Oc1ncc(Br)cn1 | 43.9% (inactive) and 33.7% (inactive)
4 | CCc1ccc(OC(=O)CCl)cc1 | 105% (inactive)
5 | CCNC1=CC(=O)c2ncccc2C1=O | -54.8% (active)
6 | O=C(O)Cc1cc(=O)[nH]n(-c2ccccc2)c1=O | 95.6% (inactive)

These compounds were tested on 786-0 renal in the same assay as above. Conditions: 10 µM.

Row | Structure (SMILES) | growth
7 | O=c1ccn2c(n1)OC1CC2OC1COC(c1ccccc1)(c1ccccc1)c1ccccc1 (centres undefined) | 113% (inactive)
8 | CS/C(=C\c1ccc(C(=O)c2ccc(C)cc2)n1C)S(C)=O (centres undefined) | 99.4% (inactive)
9 | S=c1nc[nH]c2nc[nH]c12 | 17.3% (inactive)

Same assay, conditions: 10 µM unless noted

Row | Structure (SMILES) | growth
10 | Cc1c(Cl)cc(Cl)c(N)c1Cl | 109% (inactive)
11 | Oc1ccc(O)c(-c2ccccc2)c1 | 65.6% (inactive)
12 | CCOCCC(=O)O | 103% (inactive)
13 | CCOC(=O)NC(N)=O | 97.3% (inactive) and 101% (inactive)
14 | CCCCC/C(C)=N\NC(N)=S | 101% (inactive)
15 | COc1cc2c(cc1O)C(=O)CCCC2 | 94.9% (inactive)
16 | O=C1C=CC[C@H](/C=C/c2ccccc2)O1 | 48.2% (inactive) and -27.8% (active)
17 | NC1=NC(c2ccccc2)N=C(Nc2ccccc2)N1 (centres undefined) | 93.3% (inactive) and 101% (inactive)
18 | CSc1nc(N)c(N)c(N)n1 | 109% (inactive)
19 | CCN(C)c1ccccc1 | 97% (inactive)
20 | Cc1cnc(N)s1 | 106% (inactive)
21 | COC(=O)c1nc(=S)[nH]c(C(=O)OC)c1C(=O)c1ccccc1 | 120% (inactive)
22 | CC(=O)c1cc2ccccc2o1 | 94.1% (inactive)
23 | OCCCc1ccccc1 | 110% (inactive)
24 | CCC/C(=N/NC(N)=O)c1ccco1 | 89.7% (inactive)
25 | O=C1C(=O)c2ccccc2C(O)=C1CC=C(Cl)Cl | 39.5% (inactive) and 60% (inactive)
26 | CCC(=O)Oc1ccc(OCc2ccccc2)cc1 | 81.5% (inactive) and 79.6% (inactive)
27 | O=C(OCc1ccccc1)c1ccccc1 | 95.1% (inactive) and 96.5% (inactive)

Row | Structure (SMILES) | growth
28 | COc1ccc(CCl)c(C)c1OC | 106% (inactive)
29 | Nc1c(S(=O)(=O)O)cc(Br)c2c1C(=O)c1ccccc1C2=O | 106% (inactive) and 110% (inactive)
30 | CC1CC(O)CC(C)(C)C1.CC1CC(O)CC(C)(C)C1.CC1CC(O)CC(C)(C)C1.CC1CC(O)CC(C)(C)C1.[Ti] (centres undefined) | 107% (inactive)
31 | CC(=O)Oc1ccc(C(c2ccc(OC(C)=O)cc2)c2ccccn2)cc1 | 101% (inactive)
32 | CC(C)=NOC(C)C(=O)O (centres undefined) | 97.8% (inactive)
33 | CCNCc1ccccc1 | 103% (inactive)
34 | Oc1cccnc1CN1CCOCC1 | 105% (inactive) and 101% (inactive)
35 | O=C1C2=C(Nc3cc(Cl)ccc3N2)OC1c1c[nH]c2ccc(COc3ccccc3)cc12 (centres undefined) | 38.8% (inactive)
36 | CCOC(=O)C1=C(C)NC(C)=C(C(=O)OCC)C1 | 117% (inactive) and 87.5% (inactive)
37 | CC(C)(C)C1CCC(=NO)CC1 (centres undefined) | 94.5% (inactive)
38 | O=C1c2ccccc2CN1c1ccccc1 | 94.7% (inactive)
39 | COc1cc2oc3cc(=O)cc4oc(-c5ccccc5)cc(c2c2c1CCC(c1ccccc1)O2)c43 (centres undefined) | 110% (inactive)
40 | CCOC(=O)c1ccc(N2C(=O)C(Cl)(c3ccccc3)C2c2ccco2)cc1 (centres undefined) | 80.9% (inactive)
41 | Cc1cc(NC(=O)NC(=O)c2ccccc2N(C)C)ccc1Oc1ncc(Br)cn1 | 27.9% (inactive) and 31.4% (inactive)
42 | CCc1ccc(OC(=O)CCl)cc1 | 104% (inactive)
43 | CCNC1=CC(=O)c2ncccc2C1=O | 83.6% (inactive)
44 | O=C(O)Cc1cc(=O)[nH]n(-c2ccccc2)c1=O | 108% (inactive)
